As usually defined, the inhibition is the drop in the measured response relative to a control, in per cent.

SMILES strings stand for the structures. In all, about 96,000 compounds went through this assay and about 20,000 (21%) were called active.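 How the source made its calls: active means CYP2C19 inhibition above a set limit at 5 µM in the primary screen (cut at about 50% in these data); inactive means the rest.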 Not all results are given here.

Our source for the inhibition values is PubChem BioAssay AID778 (Sanford-Burnham Center for Chemical Genomics, 2007).

The target of the assay is Cytochrome P450 2C19 (Homo sapiens) (UniProt P33261). The assay is described as follows: blockers of cytochrome P450 2C19 activity – biochemical, luminescence, ADME assay, primary screen (AID 778).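 Further: plate controls were negative control wells for no effect and 2.5 mM tranylcypromine positive control for full effect.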 Conditions: CYP2C19 Supersomes, luciferin-H EGE luminescence, 30 min; at 5 µM; hits give high values.
Chain of Cytochrome P450 2C19 (Homo sapiens) (P33261 whole entry, looked up): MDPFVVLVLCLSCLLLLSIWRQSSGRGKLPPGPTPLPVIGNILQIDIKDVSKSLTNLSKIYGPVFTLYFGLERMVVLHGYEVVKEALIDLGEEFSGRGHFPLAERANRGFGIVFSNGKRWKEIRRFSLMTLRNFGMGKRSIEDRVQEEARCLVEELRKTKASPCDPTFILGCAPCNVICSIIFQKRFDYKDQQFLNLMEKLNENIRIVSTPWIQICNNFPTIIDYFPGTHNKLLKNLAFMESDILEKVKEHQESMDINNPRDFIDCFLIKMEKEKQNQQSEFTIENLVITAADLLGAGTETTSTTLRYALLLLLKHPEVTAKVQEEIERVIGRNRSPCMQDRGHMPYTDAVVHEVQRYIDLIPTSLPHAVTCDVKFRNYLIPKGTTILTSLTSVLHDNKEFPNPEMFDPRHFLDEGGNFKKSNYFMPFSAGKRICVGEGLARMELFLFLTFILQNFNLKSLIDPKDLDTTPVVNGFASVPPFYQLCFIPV
Regarding `Cc1nc(-c2ccc(NC(=O)c3cccs3)cc2)cs1`, the inhibition is 12.8% (inactive).
Consider `Brc1cccc(-c2nnc3n2CCC3)c1`, for which the inhibition was -4.8% (inactive).
As to `CC(=O)CSc1nnc(CSc2ncccn2)n1C1CCCCC1`, the inhibition was -8.3% (inactive).
With `O=C(Nc1ccc2oc(-c3ccc4ccccc4c3)nc2c1)c1cccs1`, the inhibition was -16.3% (inactive).
Regarding `OC(COc1ccc2c(c1)CCC2)CN1CCN(c2cccc(Cl)c2)CC1` (stereo unspecified), the inhibition was 59.3% (active).
As for `ONC(=Nc1ccccc1)c1ccccc1Cl`, the figure is 32.8% (inactive).
As for `CCCS(=O)(=O)Nc1c(C(=O)O)[nH]c2ccccc12`, the inhibition was 11.8% (inactive).
Consider `Cc1cccc(OCc2nnc(SCC(=O)N3CCN(C(=O)c4ccco4)CC3)n2C)c1C`, for which the inhibition is 1.1% (inactive).
On to `CC(c1ccco1)N(C(=O)COc1ccccc1[N+](=O)[O-])c1ccccn1` (stereo unspecified), for which the inhibition is 40.5% (inactive).
As for `CN1CCN(c2ccc(NC(=O)COc3ccc(Cl)cc3Cl)cc2)CC1`, the figure is 17.9% (inactive); as for `COc1ccccc1NC(=O)CSc1nnc(Cn2nnc(-c3ccccc3)n2)n1-c1ccccc1`, 27.4% (inactive); as for `COc1ccc(OC)c(S(=O)(=O)Nc2ccccc2F)c1`, 85.9% (active).
Consider `O=C(O)CSCc1nc2ccccc2s1`, for which the inhibition is -10.2% (inactive).
As for `CC(=O)N1CCN(CCN=CC2=C(O)CC(C)(C)CC2=O)CC1`, the figure is -18.4% (inactive); as for `O=C(Nc1cc(-c2nn(CC(=O)N3CCCCC3)c(=O)c3ccccc23)ccc1N1CCOCC1)c1ccc(Cl)cc1`, 7.3% (inactive); as for `CC(=O)Nc1ccc(NC(=O)CN2CCCC(C)C2)c(Cl)c1` (stereo unspecified), 19.8% (inactive).
To `CSc1nc(N(C)NC(=O)c2cccc(C)c2)c2ccccc2n1` belongs 77% (active); to `C/C(CC(O)(/C=N/O)c1ccccc1)=N\O` (stereo unspecified), -13% (inactive).
`Cc1cc(NC(=O)CN2CCCC(C)C2)n(-c2nc3ccccc3s2)n1` (stereo unspecified): the inhibition is -3.6% (inactive).
As to `CCCC(=O)C1=C(N(C)c2ccccc2)CC(C)(C)C(C(=O)OC)C1=O` (stereo unspecified), the inhibition is 14.5% (inactive).
With `CCOc1nc(OCC)nc(-n2cc(-c3ccccc3)nn2)n1`, the inhibition is 3.5% (inactive).
As to `Cc1cccc(N2CCN(C(=O)c3cnn4c(C(F)F)cc(-c5ccccc5)nc34)CC2)c1C`, the inhibition was 51% (active).
On to `CCOC(=O)[C@H]1CCC[C@@H](NS(=O)(=O)c2ccc(NC(C)=O)cc2)C1`, for which the inhibition is 57.9% (active).
For the compound `Cc1cc2nc(C)n(CCCNC(=O)Nc3ccccc3)c2cc1C`, the inhibition is 20.3% (inactive).
As for `Cc1ccc(S(=O)(=O)N2CCCC2C(=O)NCc2ccco2)cc1` (stereo unspecified), the figure is 81.7% (active); as for `CC(=O)c1cc2c(cc1NC(=O)CN1CCCCCC1)OCO2`, 15.4% (inactive).
For the compound `O=C(O)/C=C/C(=O)Nc1ccc(F)cc1F`, the inhibition is 5.3% (inactive).
Turning to `Cc1ccccc1S(=O)(=O)Cc1ccc(C(=O)NCCN2CCCCC2C)o1` (stereo unspecified), the inhibition is 4.1% (inactive).
To `CCOC(=O)C1(S(=O)(=O)c2ccccc2)CCN(Cc2ccccc2)CC1` belongs 51.8% (active); to `Cc1cc2c(cc1C)N(C(=O)CN1C(=O)c3ccccc3C1=O)C(C)(C)c1ssc(=S)c1-2`, 3.4% (inactive).
Take `Cc1cc(NC(=O)CN2CCC(O)(c3cccc(F)c3)CC2)no1`: the inhibition is 34.5% (inactive).
As for `CC(C)(C)N1CC(c2nc3ccccc3n2Cc2ccc(F)cc2)CC1=O` (stereo unspecified), the figure is 12.1% (inactive); as for `Cc1cc(N)n2nc(-c3ccc(C(C)(C)C)cc3)cc2n1`, 26.1% (inactive).
In the case of `CCNC(=S)N1CCN(C(=O)c2ccco2)CC1`, the inhibition is 5.5% (inactive).
As for `Cn1c(=O)c2c(SCC(=O)N3CCOCC3)nc(C3CC3)nc2n(C)c1=O`, the inhibition is 8.8% (inactive).
With `COc1ccc(S(=O)(=O)NC(CC(=O)NCc2ccccc2OC)c2ccco2)cc1` (stereo unspecified), the inhibition is 38.2% (inactive).
As for `O=C(CNC(=O)OCc1ccccc1)Oc1cc2oc(=O)cc(-c3ccccc3)c2cc1Cl`, the figure is 27.8% (inactive); as for `Cc1nnc(NC(=O)CSc2nc(C3CCCCC3)nc3ccccc23)s1`, -1.4% (inactive); as for `O=C(CSc1nnc(-c2cccs2)n1Cc1ccco1)c1ccc2c(c1)OCO2`, 51% (active).
Take `CCN(CC)c1nc(-c2ccccc2)cc(C(F)(F)F)c1C#N`: the inhibition was 11.4% (inactive).
Consider `COCC(C)N=CC1=C(O)CC(C)(C)CC1=O` (stereo unspecified), for which the inhibition was 0.7% (inactive).
As for `COc1c(Cl)cc(C(=O)Nc2ccc(Cl)cn2)cc1Cl`, the figure is 3.2% (inactive).
`CCCc1nc(-c2ccccc2O)n(-c2ccccc2)n1`: the inhibition was 34% (inactive).
For `CC1(C)CC(=O)C(C=NCCN2CCN(C(=S)Nc3cccc(Cl)c3)CC2)=C(O)C1`, the inhibition was 60.5% (active).
For the compound `CC(C)(O)C(=O)NN(C(=O)c1ccccc1)c1cccc(Br)c1`, the inhibition is 2.5% (inactive).
As to `COC(=O)c1c(C)c(C)nc(N)c1C#N`, the inhibition is -7.3% (inactive).
In the case of `Cc1nn(-c2ccccc2)c2[nH]c(C(F)(F)F)cc(=O)c12`, the inhibition is -2.2% (inactive).
As to `Cc1ccc2c(c1)N(CC(=O)N1CCCc3ccccc31)C(=O)C(C)O2` (stereo unspecified), the inhibition is 34.4% (inactive).
In the case of `CCOC(=O)c1nnn(-c2nonc2OC)c1-c1ccccc1`, the inhibition is 60.7% (active).
As for `Cn1nnc(NC(=O)CSc2ncn[nH]2)n1`, the figure is -2% (inactive); as for `COC(=O)C1C(=O)c2c([nH]c(C(=O)OCCSC)c2C)CC1C` (stereo unspecified), 10.1% (inactive).
`CCC(CC)C(=O)N1CC(=O)Nc2ccc(Br)cc2C1c1ccccc1` (stereo unspecified): the inhibition was 47.6% (inactive).
Consider `CC(C)OC(=O)CN1C(=O)c2ccccc2C1=O`, for which the inhibition is 24% (inactive).
Regarding `Cc1cccc(NC(=O)CN2CCCN(S(=O)(=O)c3ccc(Br)s3)CC2)c1`, the inhibition was 67.4% (active).
Regarding `CCSc1ncnc2c(C#N)c3n(c12)CCCCC3`, the inhibition was 5.8% (inactive).
For `Cc1ncn(C23CC4CC(CC(O)(C4)C2)C3)n1`, the inhibition is 3.7% (inactive).
As for `CS(=O)(=O)N(CC(O)Cn1c2ccccc2c2ccccc21)c1cccc2ccccc12` (stereo unspecified), the figure is 77% (active); as for `O=C(Cn1cncn1)N/N=C/c1c2ccccc2cc2ccccc12`, 80% (active).
As for `COc1ccccc1-c1cc(C(=O)N2CCCCC2)no1`, the figure is 52.8% (active); as for `C=CCn1c(CC(=O)Nc2cccc(OC)c2)nnc1SCC(=O)NC1CCCCC1`, -6% (inactive).
To `COc1ccc(-c2nnn(CC(=O)N(CCO)C(C(=O)NC3CCCC3)c3ccc(F)cc3)n2)cc1` (stereo unspecified) belongs 7.8% (inactive); to `CC(C)Cn1c(N)c(C(=O)NCc2cccs2)c2nc3ccccc3nc21`, 19.7% (inactive); to `Cc1n[nH]c(C)c1S(=O)(=O)N1CCCC(C(=O)NCC2COc3ccccc3O2)C1` (stereo unspecified), 15.3% (inactive).
In the case of `CCN1CCCC1Cn1cnc2c([nH]c3cc(OC)ccc32)c1=O` (stereo unspecified), the inhibition is -3.7% (inactive).
To `Cc1cccc(C(=O)Nc2ccc(C(=O)/C=C/c3cccs3)cc2)c1` belongs -1.9% (inactive).
Turning to `Cc1ccnc(NC(=O)c2ccc(NC(=O)c3ccco3)cc2)c1`, the inhibition was 13.1% (inactive).
`O=C1Nc2c(Br)cc(Br)cc2C1(O)N1CCOCC1` (stereo unspecified): the inhibition was 41.6% (inactive).
Turning to `COC(=O)c1ccc(NC(=O)CSc2nnc(Cc3cccn3C)n2-c2ccc(F)cc2)cc1`, the inhibition was 22.5% (inactive).
As for `CC(C)CNC(=O)CC(c1ccccc1)c1c(O)ccc2ccccc12` (stereo unspecified), the figure is 58.9% (active); as for `CCOc1ccc(N=C2SC(C(=O)O)CC(=O)N2C)cc1` (stereo unspecified), 1.7% (inactive).
For the compound `COc1ccc(Nc2nc(=O)[nH]nc2C)cc1`, the inhibition is 5% (inactive).
Turning to `Cc1nc2c(-c3ccc(F)cc3)c(C)nn2c(C)c1CCC(=O)NCc1ccco1`, the inhibition is 41.7% (inactive).
For `O=C(Nc1ccc(Cl)cc1)OCc1cc(-c2ccccc2)on1`, the inhibition is 76.4% (active).
For the compound `CSc1nnc(CNC(=O)c2ccccc2)n1-c1ccc(F)cc1`, the inhibition is -4.4% (inactive).
`COC(=O)CCSc1nccn1Cc1ccccc1`: the inhibition was 76.8% (active).
To `Cc1ccc(CCN2CC(C(=O)O)CC2=O)cc1` (stereo unspecified) belongs -0.5% (inactive); to `c1ccc(-n2ncc3c2ncn2c(C4CCCCC4)nnc32)cc1`, -4.4% (inactive); to `CCN1CCN(c2c(Cl)cccc2NC(=O)c2ccc(Br)o2)CC1`, 16% (inactive).
For `O=C1C(Cl)=C(N2CCOCC2)C(=O)N1c1ccccc1`, the inhibition was 84.7% (active).
In the case of `O=C1c2ccccc2C(=O)N1CC1c2ccccc2CCN1S(=O)(=O)c1ccccc1` (stereo unspecified), the inhibition was 36.9% (inactive).
As for `O=C(CCc1ccc(S(=O)(=O)N2CCOCC2)cc1)Nc1ccc2ccccc2c1`, the inhibition was 62.6% (active).
For `CCOc1ccccc1Nc1nnc(SCc2ccc(C(=O)OC)o2)s1`, the inhibition was 43% (inactive).
As for `CCCOC(=O)c1[nH]c2c(c1C)C(=O)CC(c1cccs1)C2` (stereo unspecified), the figure is 39.9% (inactive); as for `Cc1ccc(C)n1-c1ccncc1`, 56.5% (active).
On to `O=S1(=O)CCN(Cc2ccccc2Cl)CC1`, for which the inhibition was 35.5% (inactive).
To `Cc1c(C)c2cc3c4c(oc3c(C)c2oc1=O)CCCC4` belongs -0.1% (inactive); to `CCOC(=O)CNC(=O)CSc1nnc(-c2cccc(OC)c2)n1CC`, 20.1% (inactive); to `O=C1c2ccccc2-c2ncnc3c(N4CCOCC4)cc(N4CCOCC4)c1c23`, 29.6% (inactive).
As to `Cc1ccccc1NC(=O)Cc1nnc(SCC(=O)N2CCN(c3ccccc3)CC2)n1C`, the inhibition was 26.9% (inactive).
On to `O=C(NCCc1ccccn1)c1ccc(COc2ccccc2)o1`, for which the inhibition is 5.8% (inactive).
With `COc1ccc(Cl)cc1C(=O)NCc1cn(C)nc1C`, the inhibition was 10.4% (inactive).
Regarding `Cc1cc(C)nc(N(C#N)CC(=O)Nc2ccccc2)n1`, the inhibition is -2.6% (inactive).
On to `O=C(C1CCN(S(=O)(=O)Cc2ccccc2)CC1)N1CCCc2ccccc21`, for which the inhibition is 61.9% (active).
`Cc1ccc(C(c2nnnn2CS(=O)(=O)c2ccc(C)cc2)N2CCC(C(N)=O)CC2)cc1` (stereo unspecified): the inhibition was 0.4% (inactive).
As for `O=C(OCCO)c1cc(Cl)c(C(=O)OCCO)cc1Cl`, the figure is 15.6% (inactive); as for `CC1=NN(Cc2ccccc2)C(=O)/C1=C/c1ccc(N(C)C)cc1`, 10.1% (inactive).
